From PubChem BioAssay
Only some compounds are listed: those with a hit (about 3.9% of all), similar ones and a draw of the others.
ERK AVP inh = qHTS Assay for Inhibitors of the ERK Signaling Pathway using a Homogeneous Screening Assay; HEK293-V1b, vasopressin-stimulated pERK AlphaScreen; Potency, µM (top dose mostly 57.5 µM), inactives show at the highest dose activity, negative = inhibition, usual class: inhibitors; actives 0.99% (n = 72,000); note: % is set by controls: 0 for no effect and ±100 for the full control effect; nearly all actives have a fitted effect of over 55% in size
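V1b-HEK293 cells; cpd 30 min 37C; 25 nM vasopressin 5 min; lyse 10 min; AlphaScreen beads 5 hr RT. Normalized to DMSO basal and 25 nM vasopressin; AC50 by Hill fit.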
FLuc inh = qHTS Assay for Inhibitors of Firefly Luciferase; Luciferin 4-monooxygenase (Photinus pyralis), P08659; purified firefly luciferase, luminescence, 8 min; Potency, µM (top dose mostly 57.1 µM), without a hit: at the highest dose activity change, negative = inhibition, actives largely listed as inhibitors; actives 2.2% (n = 72,000); note: % is set by controls: 0 for no effect and ±100 for the full control effect; nearly all actives have a fitted effect of over 40% in size
Target sequence (P08659 whole entry, looked up): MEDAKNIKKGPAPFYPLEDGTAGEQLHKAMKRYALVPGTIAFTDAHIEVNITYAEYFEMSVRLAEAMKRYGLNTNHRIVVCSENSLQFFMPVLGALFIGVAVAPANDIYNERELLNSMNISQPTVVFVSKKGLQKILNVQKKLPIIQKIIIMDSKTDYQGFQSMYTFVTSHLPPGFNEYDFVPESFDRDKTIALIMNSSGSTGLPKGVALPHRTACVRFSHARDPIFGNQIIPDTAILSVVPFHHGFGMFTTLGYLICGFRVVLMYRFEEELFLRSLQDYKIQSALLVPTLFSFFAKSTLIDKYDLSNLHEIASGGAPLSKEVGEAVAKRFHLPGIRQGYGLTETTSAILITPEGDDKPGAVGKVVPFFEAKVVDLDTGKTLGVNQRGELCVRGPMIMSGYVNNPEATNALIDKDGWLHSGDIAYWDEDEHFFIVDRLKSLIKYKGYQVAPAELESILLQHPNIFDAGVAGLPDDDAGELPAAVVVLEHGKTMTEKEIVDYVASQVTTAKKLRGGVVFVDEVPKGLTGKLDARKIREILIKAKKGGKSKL
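Substrate buffer containing 10 uM ATP (pH 7.2 imidazole, Mg2+, KCl, detergent, BSA) is dispensed, compound pinned in, then luciferase/luciferin detector mix added. After 8 min at ambient temperature, light output is measured.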
Bst PK mod = Pyruvate Kinase; AID 361, 2006; purified pyruvate kinase, luminescence ATP production; ribose 5-phosphate activator present at AC10; actives 1.2% (n = 51,000); Potency, µM; in the data active = potency below about 11 µM; inconclusive = mostly about 12 µM to 25 µM;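 the screen sought inhibitors and activators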;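 note: scaled between full activation by ribose 5 phosphate and full inhibition by luteolin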
GBA mod = Glucocerebrosidase. Potency, µM. AID 360, 2006. purified enzyme, resorufin glucoside fluorescence (screen aimed at inhibitors), 20 min. actives 1.1% (n = 48,000). Lysosomal acid glucosylceramidase (Homo sapiens), P04062; in the data active = potency below about 15 µM; inconclusive = mostly about 16 µM to 33 µM;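 note: the screen sought inhibitors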
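Normal human glucocerebrosidase (0.2 nM final) was assayed with resorufin β-D-glucopyranoside (30 uM final) in 50mM citric acid/KH2PO4, 10mM sodium taurocholate, 0.01% tween-20, pH 5.9. Compounds were titrated; fluorescence (Ex 548, Em 600) read after 20 min at RT.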
Starred values were filed as active, the others as inactive; i = inactive; u = inconclusive; x = not tested or not shown; [ ] = another dose, or the depositor's remark. Unless noted, calls come from the whole dose curve; as a rule, active = well fitted curve in the direction sought with a large enough effect; inconclusive = small, poorly fitted or top-dose-only effect, or another doubt; inactive = no such curve, though single readings can be large; an effect the other way counts as inactive or inconclusive. Potency is the fitted concentration of half-maximal effect.

SMILES	ERK AVP inh	FLuc inh	Bst PK mod	GBA mod
CC(=O)N1CCC2(CCN(Cc3ccncc3)CC2)CC1	3%	1%[11.4 µM]	x	x
CCC(=O)Nc1ccc(NC(=O)c2cccc(OC)c2)nc1	5%	13µM*	x	>77
c1ccc2c(c1)nc(Nc1ccc3c(c1)OCO3)c1nnnn12	-24%	u	8.6*	>77
NC1=NC2(CCCCC2)n2c(nc3ccccc32)N1	-1%	0%	>57	i
Cc1ccccc1-c1ccc2ncnc(N(C)Cc3ccco3)c2c1	-19%	-3%[2.29 µM]	x	x
O=C(CSCSCC(=O)Nc1ccc2c(c1)OCO2)Nc1ccc2c(c1)OCO2	18%	-16%	>57	>77
CCn1c(SCC(=O)Nc2nc3c(s2)CCCC3)nnc1-c1ccccc1	32µM*	0%	>57	>77
Oc1ccccc1-c1nnc(COc2ccc(Cl)cc2Cl)o1	x	13µM*	x	x
Cc1cc(C(=O)COC(=O)CCC(=O)c2ccc3c(c2)OCCO3)c(C)n1Cc1ccco1	16%	-6%	>57	>77
Cc1ccc(C(=O)Nc2ccccc2C(=O)NC(CC(=O)O)C(=O)O)cc1 (centres undefined)	8%	32µM*	x	10*
COc1ccc(N2CCN(C(=O)c3sc4nc(-c5ccc(F)cc5)cn4c3C)CC2)cc1	x	2%	x	x
CC1CCC2(C(=O)O)CCC3(C)C(=CCC4C3(C)CCC3[C@@]4(C)CC(O)C(O)[C@@]3(C)CO)C2C1C (some centres undefined)	-5%	x	x	x
COCCn1c(N)c(C(=O)Nc2sc3c(c2C(=O)OC)CCCC3)c2nc3ccccc3nc21	9%	4%	>57	7.6*
CCOC(=O)c1ccc2nc(NC(=O)C(C)C)sc2c1	x	2%	x	x
O=C(CSc1nc2ccccc2o1)Nc1nc2c(s1)CCCC2	-28%	10µM*	i	>77
O=C1c2ccccc2NC(c2ccc3c(c2)OCCO3)N1c1ccc2c(c1)OCCO2 (centres undefined)	-23%	20µM*	x	>77
Cn1cc(C2=C(c3cn(CCCSC(=N)N)c4ccccc34)C(=O)NC2=O)c2ccccc21	2µM*	x	x	x
COc1ccc(C(=O)NCCn2ccc3ccccc32)cc1OC	x	10µM*	x	x
c1ccc(-c2ccc(-c3nc(-c4cccnc4)no3)cc2)cc1	14%	3.2µM*	x	x
Cc1cccc(C)c1Nc1nc2ccccc2o1	x	-2%	x	x
Cn1c(-c2ccc(Br)o2)nc2ccccc21	-11%	7.9µM*	u	>77
COc1cccc(NC(=O)c2oc3ccccc3c2NC(=O)C(C)(C)C)c1	13%	0%	>57	x
N=C(N)c1ccc(N2CCN(C3CCN(CC(=O)O)CC3)CC2)cc1	-18%	x	x	x
CCCC(=O)Nc1ccc(-c2nc3cc(C)c(C)cc3o2)c(O)c1	-2%	0%	x	x
Nc1ccc2oc(-c3ccccc3Cl)nc2c1	x	3.2µM*	3*	x
SMILES	ERK AVP inh	FLuc inh	Bst PK mod	GBA mod
CC(C)CN1CCc2nc(-c3ccccc3)c3c(c2CC1)COC(C)C3 (centres undefined)	6%[11.5 µM]	x	x	x
COc1ccc(Cn2c(C3CC3)nc3ccc(NC(=O)C4CC4)cc3c2=O)cc1	7%	16µM*	x	>77
CC(C)OCCCNc1ncnc2c1cnn2-c1ccccc1	x	4µM*	8.9*	x
O=C(c1ccco1)n1c(=S)nc2ccccn21	1%	5µM*	u	>77
COc1ccc(NC(=O)c2ccco2)cc1NC(=O)c1cccc(OC(C)C)c1	1%	-15%	>57	9.8*
C[C@@H](C(=O)O)c1ccc(C(=O)c2ccccc2)s1	-16%[25.7 µM]	-4%[25.5 µM]	x	x
Cc1ccc2[nH]c(=O)c(CN(Cc3nnnn3Cc3ccccc3)C3CCCC3)cc2c1	10%	1%	>11	>77
Brc1ccc(-c2cnnc(N3CCCC3)n2)cc1	x	-1%[25.5 µM]	2.4*	x
Brc1ccccc1-c1nnc(COc2ncnc3c2cnn3-c2ccccc2)o1	32µM*	2%	>57	>77
O=C1CCC=C1[C@@H](O)CCc1ccccc1	4%[11.5 µM]	1%[11.4 µM]	x	x
CC(C)CO/N=C1/[C@H]2O[C@@H]2[C@@H](O)[C@H]2[C@H]1CCn1c(=O)n(C)c(=O)n12	1%[11.5 µM]	-2%[11.4 µM]	x	x
Cc1sc(NC(=O)c2ccccc2)c(C(=O)N2CCN(C)CC2)c1C	-4%	1%	>57	12*
Cc1cccc(-n2ncc3c(NCc4cccs4)ncnc32)c1	u	u	x	14*
CC(=NC1CCCCC1)c1ccccc1O	-13%[11.5 µM]	1%[11.4 µM]	x	x
CCOc1ccc(C(=O)Nc2cc(C)on2)cc1	11%	10µM*	x	x
